Here are results for 14 compounds from PubChem BioAssay (NCATS).

SMILES strings stand for the structures. Inconclusive results are not listed. Unmarked numbers belong to inactive results. The source made the active and inactive calls. The call rests on the fitted dose curve; in most records, active means well fitted cell-killing curve with a large enough effect; inconclusive means small, poorly fitted or top-dose-only effect, or effect the other way; inactive means flat fitted curve, though single readings scatter.
On the % scale 0 is the no-effect control and ±100 the full control effect; potency means the concentration at half of the fitted maximal effect.

In one experiment the test system is C33A. As to the kind of experiment: Primary qHTS to identify gynecologic anti-cancer compounds using libraries of approved drugs and bioactive compounds (AID 1345084). Further: nearly all actives have a fitted effect of over 55% in size. The note with it: Gynecologic cancer cell panel viability, ATPlite luminescence, 48 h; series mostly up to 57.5 µM; activity change, negative = cytotoxicity: at the top concentration. In a few lines: (§1)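 Cytotoxicity screen measuring ATP content by luciferase luminescence. Each compound is applied at five concentrations for 48 h at 37 C with 5% CO2.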
On to `CCCCN(CC)c1nc(C)nc2c1c(C)cn2-c1c(C)cc(C)cc1C`, for which the “activity change, negative = cytotoxicity” value was 19.1%.

Take `COC(=O)Nc1nc2ccc(C(=O)C3CC3)cc2[nH]1`: the Potency is 12.6 µM (active).

Regarding `S=c1[nH]c2ccccc2s1`, the “activity change, negative = cytotoxicity” value was 9.11% [at 116 µM].

Regarding `CN1[C@@H]2CC[C@H]1CC(OC(c1ccccc1)c1ccccc1)C2` (stereo partly specified), the “activity change, negative = cytotoxicity” value was -2.53%.

As to `COc1ccc(/C=C/C(=O)Nc2ccccc2C(=O)O)cc1OC`, the “activity change, negative = cytotoxicity” value is -1.91%.

As for `NC(=O)C(c1ccccc1)(c1ccccc1)[C@@H]1CCN(CCc2ccc3c(c2)CCO3)C1`, the “activity change, negative = cytotoxicity” value was -0.167%.

Take `COc1cc(CNC(=O)CCCC/C=C/C(C)C)ccc1O`: the “activity change, negative = cytotoxicity” value is -12.4%.

Take `O=c1[nH]c2ccccc2n1CCCN1CCN(C(c2ccccc2)c2ccccc2)CC1`: the “activity change, negative = cytotoxicity” value is -12.7%.

Take `COC(=O)C1=C(C)NC(C)=C(C(=O)OC)C1c1cccc(NC(=O)NCCCN2CCC(c3cccc(OC)c3)CC2)c1`: the “activity change, negative = cytotoxicity” value is -4.91%.

Turning to `CN1[C@@H]2CC[C@H]1CC(OC(=O)C(CO)c1ccccc1)C2` (stereo partly specified), the “activity change, negative = cytotoxicity” value is 10.6%.

The next experiment relates to CASKI. The description is as above. The note with it: Gynecologic cancer cell panel viability, ATPlite luminescence, 48 h; series mostly up to 57.5 µM; activity change, negative = cytotoxicity: at the top concentration. Put shortly: as §1
For `CCCCN(CC)c1nc(C)nc2c1c(C)cn2-c1c(C)cc(C)cc1C`, the “activity change, negative = cytotoxicity” value was 27%.

Consider `S=c1[nH]c2ccccc2s1`, for which the “activity change, negative = cytotoxicity” value is 3.7% [at 116 µM].

On to `CN1[C@@H]2CC[C@H]1CC(OC(c1ccccc1)c1ccccc1)C2` (stereo partly specified), for which the “activity change, negative = cytotoxicity” value is -2.89%.

On to `COc1ccc(/C=C/C(=O)Nc2ccccc2C(=O)O)cc1OC`, for which the “activity change, negative = cytotoxicity” value was -24.1%.

For the compound `NC(=O)C(c1ccccc1)(c1ccccc1)[C@@H]1CCN(CCc2ccc3c(c2)CCO3)C1`, the “activity change, negative = cytotoxicity” value is 2.63%.

`COc1cc(CNC(=O)CCCC/C=C/C(C)C)ccc1O`: the “activity change, negative = cytotoxicity” value was -1.72%.

With `O=C(Nc1ccc2c(c1)CCN(Cc1ncn[nH]1)C2)c1ccccc1-c1ccc(C(F)(F)F)cc1`, the “activity change, negative = cytotoxicity” value was 0.54%.

As to `Cc1onc(-c2c(F)cccc2Cl)c1C(=O)N[C@@H]1C(=O)N2[C@@H]1SC(C)(C)[C@@H]2C(=O)O`, the “activity change, negative = cytotoxicity” value was 26.4%.

With `CN1[C@@H]2CC[C@H]1CC(OC(=O)C(CO)c1ccccc1)C2` (stereo partly specified), the “activity change, negative = cytotoxicity” value is 7.92%.

The subject of the next experiment is Es-2. Described as above. The note with it: Gynecologic cancer cell panel viability, ATPlite luminescence, 48 h; series mostly up to 57.5 µM; activity change, negative = cytotoxicity: at the top concentration. Put shortly:
as §1
Regarding `CCCCN(CC)c1nc(C)nc2c1c(C)cn2-c1c(C)cc(C)cc1C`, the “activity change, negative = cytotoxicity” value is -0.202%.

As for `CCCSc1ccc2nc(NC(=O)OC)[nH]c2c1`, the Potency is 3.55 µM (active).

Regarding `COC(=O)Nc1nc2ccc(C(=O)C3CC3)cc2[nH]1`, the Potency is 3.16 µM (active).

Take `S=c1[nH]c2ccccc2s1`: the “activity change, negative = cytotoxicity” value is 7.6% [at 116 µM].

Take `CN1[C@@H]2CC[C@H]1CC(OC(c1ccccc1)c1ccccc1)C2` (stereo partly specified): the “activity change, negative = cytotoxicity” value was 2.3%.

Regarding `COc1ccc(/C=C/C(=O)Nc2ccccc2C(=O)O)cc1OC`, the “activity change, negative = cytotoxicity” value is -19%.

For `NC(=O)C(c1ccccc1)(c1ccccc1)[C@@H]1CCN(CCc2ccc3c(c2)CCO3)C1`, the “activity change, negative = cytotoxicity” value is -1.29%.

On to `COc1cc(CNC(=O)CCCC/C=C/C(C)C)ccc1O`, for which the “activity change, negative = cytotoxicity” value is -6.36%.

Consider `O=C(Nc1ccc2c(c1)CCN(Cc1ncn[nH]1)C2)c1ccccc1-c1ccc(C(F)(F)F)cc1`, for which the “activity change, negative = cytotoxicity” value is 0.464%.

Turning to `Cc1onc(-c2c(F)cccc2Cl)c1C(=O)N[C@@H]1C(=O)N2[C@@H]1SC(C)(C)[C@@H]2C(=O)O`, the “activity change, negative = cytotoxicity” value was 2.13%.

With `COC(=O)C1=C(C)NC(C)=C(C(=O)OC)C1c1cccc(NC(=O)NCCCN2CCC(c3cccc(OC)c3)CC2)c1`, the “activity change, negative = cytotoxicity” value is -13.6%.

As for `CN1[C@@H]2CC[C@H]1CC(OC(=O)C(CO)c1ccccc1)C2` (stereo partly specified), the “activity change, negative = cytotoxicity” value was -3.85%.

A further experiment deals with HeLa. The experiment is described as above. The note with it: Gynecologic cancer cell panel viability, ATPlite luminescence, 48 h; series mostly up to 57.5 µM; activity change, negative = cytotoxicity: at the top concentration. In a few lines:
as §1
On the technique in general: ATP-based viability assays read luminescence as a measure of living cells.
Regarding `CCCCN(CC)c1nc(C)nc2c1c(C)cn2-c1c(C)cc(C)cc1C`, the “activity change, negative = cytotoxicity” value was 10.5%.

`CCCSc1ccc2nc(NC(=O)OC)[nH]c2c1`: the Potency is 2 µM (active).

With `COC(=O)Nc1nc2ccc(C(=O)C3CC3)cc2[nH]1`, the Potency was 2 µM (active).

With `Cc1nc2ccccc2n1Cc1ccc(Cl)cc1`, the “activity change, negative = cytotoxicity” value was -10.2%.

On to `S=c1[nH]c2ccccc2s1`, for which the “activity change, negative = cytotoxicity” value is -7.23% [at 116 µM].

For `CN1[C@@H]2CC[C@H]1CC(OC(c1ccccc1)c1ccccc1)C2` (stereo partly specified), the “activity change, negative = cytotoxicity” value is -2.09%.

For `COc1ccc(/C=C/C(=O)Nc2ccccc2C(=O)O)cc1OC`, the “activity change, negative = cytotoxicity” value was -3.47%.

Take `NC(=O)C(c1ccccc1)(c1ccccc1)[C@@H]1CCN(CCc2ccc3c(c2)CCO3)C1`: the “activity change, negative = cytotoxicity” value is -6.34%.

With `COc1cc(CNC(=O)CCCC/C=C/C(C)C)ccc1O`, the “activity change, negative = cytotoxicity” value was 1.5%.

As for `O=c1[nH]c2ccccc2n1CCCN1CCN(C(c2ccccc2)c2ccccc2)CC1`, the “activity change, negative = cytotoxicity” value was -28.8%.

With `O=C(Nc1ccc2c(c1)CCN(Cc1ncn[nH]1)C2)c1ccccc1-c1ccc(C(F)(F)F)cc1`, the “activity change, negative = cytotoxicity” value was 0.585%.

`Cc1onc(-c2c(F)cccc2Cl)c1C(=O)N[C@@H]1C(=O)N2[C@@H]1SC(C)(C)[C@@H]2C(=O)O`: the “activity change, negative = cytotoxicity” value is -0.542%.

For `COC(=O)C1=C(C)NC(C)=C(C(=O)OC)C1c1cccc(NC(=O)NCCCN2CCC(c3cccc(OC)c3)CC2)c1`, the “activity change, negative = cytotoxicity” value is -5.92%.

As for `CN1[C@@H]2CC[C@H]1CC(OC(=O)C(CO)c1ccccc1)C2` (stereo partly specified), the “activity change, negative = cytotoxicity” value is 6.52%.

In another experiment the test system is Hek293T. The experiment is described as above. To be noted: Gynecologic cancer cell panel viability, ATPlite luminescence, 48 h, control line for the selectivity index; series mostly up to 57.5 µM; activity change, negative = cytotoxicity: at the top concentration. Put shortly:
as §1
As for `CCCCN(CC)c1nc(C)nc2c1c(C)cn2-c1c(C)cc(C)cc1C`, the “activity change, negative = cytotoxicity” value is 6.78%.

For the compound `CCCSc1ccc2nc(NC(=O)OC)[nH]c2c1`, the Potency was 891 nM (active).

As for `S=c1[nH]c2ccccc2s1`, the “activity change, negative = cytotoxicity” value was 5.76% [at 116 µM].

With `CN1[C@@H]2CC[C@H]1CC(OC(c1ccccc1)c1ccccc1)C2` (stereo partly specified), the “activity change, negative = cytotoxicity” value is 1.05%.

Regarding `COc1ccc(/C=C/C(=O)Nc2ccccc2C(=O)O)cc1OC`, the “activity change, negative = cytotoxicity” value was -9.11%.

Take `NC(=O)C(c1ccccc1)(c1ccccc1)[C@@H]1CCN(CCc2ccc3c(c2)CCO3)C1`: the “activity change, negative = cytotoxicity” value is -10.3%.

For `COc1cc(CNC(=O)CCCC/C=C/C(C)C)ccc1O`, the “activity change, negative = cytotoxicity” value is 3.88%.

As for `O=C(Nc1ccc2c(c1)CCN(Cc1ncn[nH]1)C2)c1ccccc1-c1ccc(C(F)(F)F)cc1`, the “activity change, negative = cytotoxicity” value was 4.22%.

`Cc1onc(-c2c(F)cccc2Cl)c1C(=O)N[C@@H]1C(=O)N2[C@@H]1SC(C)(C)[C@@H]2C(=O)O`: the “activity change, negative = cytotoxicity” value was 6.11%.

Regarding `COC(=O)C1=C(C)NC(C)=C(C(=O)OC)C1c1cccc(NC(=O)NCCCN2CCC(c3cccc(OC)c3)CC2)c1`, the “activity change, negative = cytotoxicity” value is -2.58%.

`CN1[C@@H]2CC[C@H]1CC(OC(=O)C(CO)c1ccccc1)C2` (stereo partly specified): the “activity change, negative = cytotoxicity” value is 3.13%.
